Laboratory results published in the supplement of paper PMC11732987, “Enantioselective OTUD7B fragment discovery through chemoproteomics screening and high-throughput optimisation” (Communications Chemistry, 2025).

Assays:
Assay in all cases: log2 ratio of Biotin-Ahx-Ub-VS probe labelling (fragment/DMSO); higher = less target engagement (more negative = stronger competition), active = hit call of the paper (q ≤ 0.05, log2 ratio ≤ -1)
Conditions in all cases: compound concentration: 200 uM; treatment time: 3 h
[1] = target: T1, USP19 (UniProt O94966)
T1 sequence (whole entry): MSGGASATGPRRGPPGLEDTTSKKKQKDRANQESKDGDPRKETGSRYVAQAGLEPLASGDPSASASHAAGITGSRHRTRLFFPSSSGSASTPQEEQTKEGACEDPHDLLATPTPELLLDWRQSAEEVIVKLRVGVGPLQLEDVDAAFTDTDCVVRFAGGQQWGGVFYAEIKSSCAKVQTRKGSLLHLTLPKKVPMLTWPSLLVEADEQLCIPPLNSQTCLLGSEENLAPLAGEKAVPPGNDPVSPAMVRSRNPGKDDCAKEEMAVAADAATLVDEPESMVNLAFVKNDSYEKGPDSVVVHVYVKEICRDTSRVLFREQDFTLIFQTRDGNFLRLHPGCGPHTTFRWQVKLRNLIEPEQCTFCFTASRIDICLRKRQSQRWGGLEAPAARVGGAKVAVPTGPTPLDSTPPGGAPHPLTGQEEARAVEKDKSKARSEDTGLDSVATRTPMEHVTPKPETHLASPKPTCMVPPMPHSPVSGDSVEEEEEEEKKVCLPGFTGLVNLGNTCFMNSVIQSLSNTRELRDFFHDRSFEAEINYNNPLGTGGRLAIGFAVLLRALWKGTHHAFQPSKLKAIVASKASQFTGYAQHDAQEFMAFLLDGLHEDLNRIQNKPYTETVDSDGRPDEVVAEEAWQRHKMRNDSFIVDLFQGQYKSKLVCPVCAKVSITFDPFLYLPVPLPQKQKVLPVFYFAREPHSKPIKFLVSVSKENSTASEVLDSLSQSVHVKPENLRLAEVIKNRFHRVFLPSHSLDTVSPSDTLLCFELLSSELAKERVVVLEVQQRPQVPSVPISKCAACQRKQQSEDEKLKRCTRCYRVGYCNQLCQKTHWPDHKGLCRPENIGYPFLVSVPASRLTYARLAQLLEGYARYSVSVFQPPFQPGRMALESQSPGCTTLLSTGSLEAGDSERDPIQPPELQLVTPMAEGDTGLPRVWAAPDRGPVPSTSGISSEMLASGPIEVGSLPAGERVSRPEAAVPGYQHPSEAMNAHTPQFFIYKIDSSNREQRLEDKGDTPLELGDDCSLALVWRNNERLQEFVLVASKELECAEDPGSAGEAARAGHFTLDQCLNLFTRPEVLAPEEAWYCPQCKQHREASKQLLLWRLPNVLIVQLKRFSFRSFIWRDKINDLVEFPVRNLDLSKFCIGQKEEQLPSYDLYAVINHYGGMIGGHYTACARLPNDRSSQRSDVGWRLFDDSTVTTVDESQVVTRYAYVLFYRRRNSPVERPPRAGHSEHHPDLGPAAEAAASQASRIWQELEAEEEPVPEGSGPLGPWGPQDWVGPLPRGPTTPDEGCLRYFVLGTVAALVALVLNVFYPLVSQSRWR
Method in brief: (§1)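 HEK293T lysate in Tris/CHAPS/IGEPAL buffer with protease inhibitors (495 µg per sample) was given fragment at 200 µM or vehicle for 3 h, in triplicate. It then received Biotin-Ahx-Ub-VS at 0.5 µM final for 1 h. Labelled DUBs were NeutrAvidin-enriched, digested with LysC and trypsin, and run by diaPASEF LC-MS/MS. Values are average log2 fragment/vehicle ratios by unpaired t-test on global-median-normalised Spectronaut quantities of proteins with ≥2 unique peptides.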

[2] = target: T2, USP22 (UniProt Q9UPT9)
T2 sequence (whole entry): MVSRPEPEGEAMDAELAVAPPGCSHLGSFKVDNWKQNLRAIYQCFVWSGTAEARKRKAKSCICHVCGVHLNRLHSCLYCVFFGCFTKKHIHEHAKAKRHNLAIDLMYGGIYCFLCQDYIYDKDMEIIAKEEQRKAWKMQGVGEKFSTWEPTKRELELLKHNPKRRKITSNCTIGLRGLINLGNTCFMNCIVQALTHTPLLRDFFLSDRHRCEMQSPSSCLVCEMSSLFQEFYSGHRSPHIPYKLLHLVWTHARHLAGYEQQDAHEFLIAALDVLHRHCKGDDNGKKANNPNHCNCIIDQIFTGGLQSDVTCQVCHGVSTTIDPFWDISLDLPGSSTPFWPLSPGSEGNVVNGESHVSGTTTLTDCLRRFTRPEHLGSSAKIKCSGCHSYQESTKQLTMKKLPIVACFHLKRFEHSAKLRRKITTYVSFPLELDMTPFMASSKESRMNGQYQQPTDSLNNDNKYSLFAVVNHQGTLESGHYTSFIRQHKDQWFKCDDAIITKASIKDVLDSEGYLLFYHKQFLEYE
Method in brief: as §1

[3] = target: USP24 (UniProt Q9UPU5)
Method in brief: as §1

[4] = target: T3, USP25 (UniProt Q9UHP3)
T3 sequence (whole entry): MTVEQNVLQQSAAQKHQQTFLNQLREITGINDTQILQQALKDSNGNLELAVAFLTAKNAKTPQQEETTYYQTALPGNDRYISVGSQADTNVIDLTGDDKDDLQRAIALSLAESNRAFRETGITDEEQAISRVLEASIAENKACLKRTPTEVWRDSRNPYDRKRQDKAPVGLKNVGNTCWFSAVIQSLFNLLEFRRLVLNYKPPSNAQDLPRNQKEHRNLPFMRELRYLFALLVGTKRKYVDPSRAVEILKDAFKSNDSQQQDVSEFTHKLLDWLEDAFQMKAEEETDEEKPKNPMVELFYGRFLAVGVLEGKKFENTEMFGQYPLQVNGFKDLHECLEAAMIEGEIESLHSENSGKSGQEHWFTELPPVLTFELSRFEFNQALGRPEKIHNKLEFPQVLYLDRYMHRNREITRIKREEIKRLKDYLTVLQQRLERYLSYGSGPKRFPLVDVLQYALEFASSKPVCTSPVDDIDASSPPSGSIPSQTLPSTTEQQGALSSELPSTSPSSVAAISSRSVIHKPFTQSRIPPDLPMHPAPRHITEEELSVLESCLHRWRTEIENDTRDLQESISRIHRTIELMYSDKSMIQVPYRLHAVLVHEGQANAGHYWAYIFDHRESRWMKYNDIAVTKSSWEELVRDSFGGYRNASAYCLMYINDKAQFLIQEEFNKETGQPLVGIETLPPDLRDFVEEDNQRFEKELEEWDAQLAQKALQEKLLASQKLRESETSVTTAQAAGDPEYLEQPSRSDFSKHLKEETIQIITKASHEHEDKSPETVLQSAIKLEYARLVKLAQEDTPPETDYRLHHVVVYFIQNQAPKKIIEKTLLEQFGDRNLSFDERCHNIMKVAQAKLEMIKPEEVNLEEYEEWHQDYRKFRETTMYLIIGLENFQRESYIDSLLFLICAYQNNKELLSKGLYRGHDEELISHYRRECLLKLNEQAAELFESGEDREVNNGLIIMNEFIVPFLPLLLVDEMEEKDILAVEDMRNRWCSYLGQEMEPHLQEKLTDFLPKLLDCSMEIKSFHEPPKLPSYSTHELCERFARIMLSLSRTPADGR
Method in brief: as §1

[5] = target: T4, USP28 (UniProt Q96RU2)
T4 sequence (whole entry): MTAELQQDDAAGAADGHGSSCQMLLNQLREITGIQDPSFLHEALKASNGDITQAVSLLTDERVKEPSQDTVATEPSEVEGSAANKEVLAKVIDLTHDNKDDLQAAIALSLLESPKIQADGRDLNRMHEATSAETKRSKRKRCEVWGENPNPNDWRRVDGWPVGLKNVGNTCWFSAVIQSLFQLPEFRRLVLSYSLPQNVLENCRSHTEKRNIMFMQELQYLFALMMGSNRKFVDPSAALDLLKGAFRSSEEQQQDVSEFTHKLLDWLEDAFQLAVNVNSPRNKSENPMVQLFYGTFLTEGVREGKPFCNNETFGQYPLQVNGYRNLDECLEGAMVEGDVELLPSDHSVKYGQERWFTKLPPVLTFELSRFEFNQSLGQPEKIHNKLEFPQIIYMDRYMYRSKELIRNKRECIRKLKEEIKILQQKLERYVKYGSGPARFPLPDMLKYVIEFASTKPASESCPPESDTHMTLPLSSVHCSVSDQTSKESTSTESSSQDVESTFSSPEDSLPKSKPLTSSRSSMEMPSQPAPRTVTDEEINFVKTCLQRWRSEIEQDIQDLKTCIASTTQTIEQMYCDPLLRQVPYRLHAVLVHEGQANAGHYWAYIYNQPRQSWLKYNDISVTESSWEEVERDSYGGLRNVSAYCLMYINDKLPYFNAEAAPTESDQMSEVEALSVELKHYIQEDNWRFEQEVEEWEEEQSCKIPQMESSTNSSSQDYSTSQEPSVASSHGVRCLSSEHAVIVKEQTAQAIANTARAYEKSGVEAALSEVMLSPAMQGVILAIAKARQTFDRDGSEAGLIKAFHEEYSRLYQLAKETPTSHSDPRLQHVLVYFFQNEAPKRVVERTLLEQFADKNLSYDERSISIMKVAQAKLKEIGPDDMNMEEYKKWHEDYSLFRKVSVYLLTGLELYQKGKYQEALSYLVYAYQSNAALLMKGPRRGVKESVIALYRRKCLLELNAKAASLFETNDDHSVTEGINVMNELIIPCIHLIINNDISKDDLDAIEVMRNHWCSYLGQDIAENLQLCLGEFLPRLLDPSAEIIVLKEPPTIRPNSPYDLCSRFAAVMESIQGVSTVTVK
Method in brief: as §1

Measured: log2 ratio of Biotin-Ahx-Ub-VS probe labelling

USP24, sequence (Q9UPU5 whole entry): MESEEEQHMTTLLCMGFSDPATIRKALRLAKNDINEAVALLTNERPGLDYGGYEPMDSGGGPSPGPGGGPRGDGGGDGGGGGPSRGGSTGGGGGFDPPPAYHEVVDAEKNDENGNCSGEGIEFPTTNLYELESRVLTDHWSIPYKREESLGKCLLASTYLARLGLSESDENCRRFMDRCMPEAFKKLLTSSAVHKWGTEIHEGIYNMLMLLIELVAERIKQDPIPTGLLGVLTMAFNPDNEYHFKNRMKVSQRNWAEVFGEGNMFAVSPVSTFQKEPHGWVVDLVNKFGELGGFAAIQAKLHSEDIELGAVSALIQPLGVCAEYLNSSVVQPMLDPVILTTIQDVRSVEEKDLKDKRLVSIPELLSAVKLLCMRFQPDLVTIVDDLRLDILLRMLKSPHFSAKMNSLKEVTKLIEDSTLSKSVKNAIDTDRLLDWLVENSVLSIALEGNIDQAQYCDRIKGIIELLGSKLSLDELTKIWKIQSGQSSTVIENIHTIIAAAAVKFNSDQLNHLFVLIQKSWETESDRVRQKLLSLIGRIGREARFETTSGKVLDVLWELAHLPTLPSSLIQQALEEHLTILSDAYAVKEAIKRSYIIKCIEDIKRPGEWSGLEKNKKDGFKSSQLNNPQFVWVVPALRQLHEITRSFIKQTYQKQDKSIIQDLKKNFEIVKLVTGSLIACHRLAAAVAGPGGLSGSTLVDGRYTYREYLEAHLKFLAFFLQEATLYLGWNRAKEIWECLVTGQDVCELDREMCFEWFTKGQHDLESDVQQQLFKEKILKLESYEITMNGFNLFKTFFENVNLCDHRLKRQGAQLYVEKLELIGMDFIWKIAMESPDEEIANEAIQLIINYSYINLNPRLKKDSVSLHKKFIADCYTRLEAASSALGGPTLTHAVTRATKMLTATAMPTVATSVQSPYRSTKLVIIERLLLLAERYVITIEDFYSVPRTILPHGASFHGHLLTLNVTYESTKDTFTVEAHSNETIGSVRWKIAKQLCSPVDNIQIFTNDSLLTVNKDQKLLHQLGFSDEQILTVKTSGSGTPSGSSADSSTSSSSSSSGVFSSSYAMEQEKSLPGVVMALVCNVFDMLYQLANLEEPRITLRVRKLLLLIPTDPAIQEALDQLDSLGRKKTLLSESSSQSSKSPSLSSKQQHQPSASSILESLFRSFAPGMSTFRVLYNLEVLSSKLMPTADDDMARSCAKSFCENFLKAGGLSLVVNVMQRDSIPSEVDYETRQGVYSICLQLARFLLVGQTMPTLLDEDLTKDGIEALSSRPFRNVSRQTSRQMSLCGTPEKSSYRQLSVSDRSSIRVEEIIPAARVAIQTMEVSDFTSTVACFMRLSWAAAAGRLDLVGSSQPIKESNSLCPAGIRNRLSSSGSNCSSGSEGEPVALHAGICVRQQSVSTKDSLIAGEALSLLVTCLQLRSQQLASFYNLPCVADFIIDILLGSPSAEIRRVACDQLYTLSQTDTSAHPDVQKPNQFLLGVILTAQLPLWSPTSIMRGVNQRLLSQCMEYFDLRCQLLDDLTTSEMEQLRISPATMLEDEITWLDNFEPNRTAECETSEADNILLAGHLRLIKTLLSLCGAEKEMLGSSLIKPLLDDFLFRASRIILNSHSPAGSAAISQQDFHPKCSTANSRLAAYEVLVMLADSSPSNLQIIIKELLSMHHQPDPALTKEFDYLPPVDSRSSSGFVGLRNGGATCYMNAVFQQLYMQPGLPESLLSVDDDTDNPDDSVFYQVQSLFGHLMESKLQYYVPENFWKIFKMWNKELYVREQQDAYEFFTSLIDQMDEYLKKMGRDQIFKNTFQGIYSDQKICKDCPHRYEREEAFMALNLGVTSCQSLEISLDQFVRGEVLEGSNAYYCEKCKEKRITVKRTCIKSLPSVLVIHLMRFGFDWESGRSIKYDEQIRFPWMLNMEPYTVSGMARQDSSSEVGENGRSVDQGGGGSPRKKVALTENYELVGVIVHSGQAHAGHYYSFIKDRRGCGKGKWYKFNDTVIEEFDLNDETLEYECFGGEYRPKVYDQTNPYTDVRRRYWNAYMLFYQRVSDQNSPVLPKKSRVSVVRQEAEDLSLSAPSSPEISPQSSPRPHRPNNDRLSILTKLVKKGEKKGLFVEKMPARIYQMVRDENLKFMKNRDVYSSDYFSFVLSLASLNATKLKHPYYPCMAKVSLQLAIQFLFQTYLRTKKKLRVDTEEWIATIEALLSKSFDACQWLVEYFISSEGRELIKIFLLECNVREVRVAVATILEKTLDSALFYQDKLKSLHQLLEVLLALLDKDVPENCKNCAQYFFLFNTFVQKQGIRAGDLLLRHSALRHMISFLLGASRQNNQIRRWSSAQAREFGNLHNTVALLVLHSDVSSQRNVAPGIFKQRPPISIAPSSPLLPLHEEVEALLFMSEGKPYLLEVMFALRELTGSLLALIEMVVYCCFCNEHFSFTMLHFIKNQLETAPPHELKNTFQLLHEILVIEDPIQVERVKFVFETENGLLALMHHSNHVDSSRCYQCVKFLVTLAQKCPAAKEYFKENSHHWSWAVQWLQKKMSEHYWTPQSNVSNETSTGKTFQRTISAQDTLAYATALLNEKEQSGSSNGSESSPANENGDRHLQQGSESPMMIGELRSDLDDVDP

Cl.Cn1ncc2c1CCCC2NC(=O)CCl (stereo not given)
inactive: [1] -0.297 | [2] 0.202 | [3] -0.29 | [4] -0.289 | [5] -0.57
